From PubChem BioAssay (NCATS)
Inconclusive results are not listed. Activity calls are given as the source filed them. Unless noted, calls follow the shape of the dose curve; as a rule, active = well fitted curve in the direction sought with a large enough effect; inconclusive = small, poorly fitted or top-dose-only effect, or another doubt; inactive = no such curve, though single readings can be large; an effect the other way counts as inactive or inconclusive.

How the values were obtained:
[1] = molecular target: Catechol O-methyltransferase (Homo sapiens) (UniProt P21964); test: Confirmatory Screen for Target Class Profiling of Small Molecule Inhibitors of Methyltransferases (AID 1745852); settings: MTase-Glo luminescence, SAH detection, recombinant enzyme; measured here: COMT max response; stronger effect = lower value; as to activity change, negative = inhibition: % is scaled to controls: 0 for no effect and ±100 for the full control effect
Chain of Catechol O-methyltransferase (Homo sapiens) (P21964 whole entry, looked up): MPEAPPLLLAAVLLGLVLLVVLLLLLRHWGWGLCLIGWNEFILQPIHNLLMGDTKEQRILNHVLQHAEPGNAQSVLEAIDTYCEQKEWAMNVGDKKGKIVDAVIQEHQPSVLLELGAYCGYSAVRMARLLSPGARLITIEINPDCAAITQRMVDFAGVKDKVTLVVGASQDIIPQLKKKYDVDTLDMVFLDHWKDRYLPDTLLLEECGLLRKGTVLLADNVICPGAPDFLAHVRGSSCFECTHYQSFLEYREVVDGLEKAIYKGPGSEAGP

[2] = molecular target: Guanidinoacetate N-methyltransferase (Homo sapiens) (UniProt Q14353); test: as above; settings: MTase-Glo luminescence, SAH detection, recombinant enzyme; activity change, negative = inhibition: at 85.7 µM (top of the series) unless noted
[3] = molecular target: Nicotinamide N-methyltransferase (Homo sapiens) (UniProt P40261); test: as above; settings: MTase-Glo luminescence, SAH detection, recombinant enzyme; measured here: NNMT max response; stronger effect = lower value
Chain of Nicotinamide N-methyltransferase (Homo sapiens) (P40261 whole entry, looked up): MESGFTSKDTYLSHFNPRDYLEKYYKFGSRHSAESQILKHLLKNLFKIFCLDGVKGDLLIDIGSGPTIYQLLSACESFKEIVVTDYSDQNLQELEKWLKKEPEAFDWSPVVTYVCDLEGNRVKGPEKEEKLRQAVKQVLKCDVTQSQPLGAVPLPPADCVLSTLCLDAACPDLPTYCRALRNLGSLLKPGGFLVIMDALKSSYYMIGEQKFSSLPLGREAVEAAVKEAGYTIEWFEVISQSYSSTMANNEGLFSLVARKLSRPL

[4] = molecular target: Phenylethanolamine N-methyltransferase (Homo sapiens) (UniProt P11086); test: as above; settings: MTase-Glo luminescence, SAH detection, recombinant enzyme; measured here: PNMT max response; stronger effect = lower value
Chain of Phenylethanolamine N-methyltransferase (Homo sapiens) (P11086 whole entry, looked up): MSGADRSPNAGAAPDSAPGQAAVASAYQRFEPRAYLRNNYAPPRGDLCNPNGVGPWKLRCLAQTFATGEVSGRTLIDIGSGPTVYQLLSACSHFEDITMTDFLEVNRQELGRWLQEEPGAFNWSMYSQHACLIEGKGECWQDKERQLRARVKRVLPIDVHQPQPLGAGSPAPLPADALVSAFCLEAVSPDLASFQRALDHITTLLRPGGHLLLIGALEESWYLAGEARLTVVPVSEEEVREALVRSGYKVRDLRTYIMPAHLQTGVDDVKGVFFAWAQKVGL

[5] = Counterscreen for APE1 Inhibitors: Fluorescent Dye Displacement Validation Assay (AID 1707);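 also: plate controls were ThO with dsDNA and no compound for no effect and ThO without dsDNA for full effect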
In short: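 Signal: ThO fluorescence (ex 480 nm/em 540 nm) on binding 50 nM dsDNA; displacement by test compound reduces it. Conditions: 250 nM dye, 50 mM Tris-HCl pH7.5, 2 mM MgCl2, 50mM NaCl, 0.01% Tween-20.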

[6] = qHTS for differential inhibitors of proliferation of Plasmodium falciparum line 7G8 (AID 1815);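 also: potency is read from the fitted curve at half-maximal effect; parasite growth measured after three days of incubation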
[7] = qHTS for differential inhibitors of proliferation of Plasmodium falciparum line GB4 (AID 1816); settings: Potency: Plasmodium falciparum GB4 proliferation inhibition;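 also: potency is read from the fitted curve at half-maximal effect; parasite growth measured after 72 h incubation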
[8] = qHTS for differential inhibitors of proliferation of Plasmodium falciparum line 3D7 (AID 1876); also: potency is read from the fitted curve at half-maximal effect
[9] = qHTS for differential inhibitors of proliferation of Plasmodium falciparum line D10 (AID 1877);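 also: potency is read from the fitted curve at half-maximal effect; parasites grown with compound for 72 h before DNA staining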
[10] = qHTS for differential inhibitors of proliferation of Plasmodium falciparum line Dd2 (AID 1882); settings: Potency: Plasmodium falciparum Dd2 proliferation inhibition; also: potency is read from the fitted curve at half-maximal effect; nearly all actives have a fitted effect of over 65% in size
In short: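 RBC culture, 0.3% parasitemia / 2.5% Hct final; cpd added by pin tool in DMSO; 72 h, 37 C, 5% CO2; lysis buffer + SYBR Green I, o/n RT dark; FI 485/535; norm. to artemisinin 0.29 uM and DMSO.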

[11] = qHTS for differential inhibitors of proliferation of Plasmodium falciparum line W2 (AID 1883); settings: Potency: Plasmodium falciparum W2 proliferation inhibition;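 also: potency is read from the fitted curve at half-maximal effect; parasites grown with compound for 72 h before lysis and staining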
[12] = qHTS for differential inhibitors of proliferation of Plasmodium falciparum line HB3 (AID 1886); settings: Potency: Plasmodium falciparum HB3 proliferation inhibition;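 also: potency is read from the fitted curve at half-maximal effect; parasites grown with compound for 72 h before SYBR Green readout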
[13] = NCATS anti-infectives library activity on HEK293 viability as a counter-qHTS vs the C. elegans viability qHTS (AID 1745854); also: potency is read from the fitted curve at half-maximal effect
In short: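 CellTiter-Glo luminescence, read on a CCD imager, scored viability of HEK293 cells after 24 hr compound exposure at 37C. Library tested in several concentrations, 1:5 steps, up to 41.7 uM; digitonin served as control.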

[14] = Viability counterscreen for antagonist of constitutive androstane receptor (CAR) against the NCATS DSHEA and TCM libraries (AID 1794837);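 also: compound exposure lasted 24 h before viability reading; 0% is about no effect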
In short: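 HepG2-CYP2B6-hCAR cells (2,500/well) were allowed to attach for 5 h, then exposed to compounds with 48 uM CITCO for 24 h at 37C. Viability was read by CellTiter-Fluor fluorescence after 1 h.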

[15] = Viability counterscreen for agonist of constitutive androstane receptor (CAR) against the NCATS DSHEA and TCM libraries (AID 1794838);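 also: HepG2 cells with CYP2B6 reporter and hCAR plus 0.75 µM PK11195 antagonist; 0% is about no effect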
In short: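 HepG2-CYP2B6-hCAR cells (2,500/well) attached 5 h, then got compounds plus 0.75 uM PK11195 final. After 24 h at 37C, viability read by CellTiter-Fluor fluorescence (Ex/Em 405/540 nm).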

[16] = HepG2 viability counterscreen (readout 2: ATP content) against the NCATS DSHEA and TCM libraries (AID 1794840);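 also: HepG2 cells exposed to substances for about 24 h; 0% is about no effect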
In short: (§1)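 HepG2 cells (1,000 cells/well) attached ~4 h, then treated ~24 h at 37C with substances. Protease activity read by GF-AFC (25 uM final, 30 min, Ex/Em 380/510 nm); ATP content then by CellTiter-Glo luminescence.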

[17] = HepG2 viability counterscreen (readout 1: protease activity) against the NCATS DSHEA and TCM libraries (AID 1794841);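 also: cells exposed to compounds for about 24 h before the protease read; 0% is about no effect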
In short: as §1

[18] = molecular target: Cytochrome P450 3A4 (Homo sapiens) (UniProt P08684); test: qHTS for inhibitors of CYP3A4 against the NCATS DSHEA and TCM libraries (AID 1919971); also: potency is read from the fitted curve at half-maximal effect
Chain of Cytochrome P450 3A4 (Homo sapiens) (P08684 whole entry, looked up): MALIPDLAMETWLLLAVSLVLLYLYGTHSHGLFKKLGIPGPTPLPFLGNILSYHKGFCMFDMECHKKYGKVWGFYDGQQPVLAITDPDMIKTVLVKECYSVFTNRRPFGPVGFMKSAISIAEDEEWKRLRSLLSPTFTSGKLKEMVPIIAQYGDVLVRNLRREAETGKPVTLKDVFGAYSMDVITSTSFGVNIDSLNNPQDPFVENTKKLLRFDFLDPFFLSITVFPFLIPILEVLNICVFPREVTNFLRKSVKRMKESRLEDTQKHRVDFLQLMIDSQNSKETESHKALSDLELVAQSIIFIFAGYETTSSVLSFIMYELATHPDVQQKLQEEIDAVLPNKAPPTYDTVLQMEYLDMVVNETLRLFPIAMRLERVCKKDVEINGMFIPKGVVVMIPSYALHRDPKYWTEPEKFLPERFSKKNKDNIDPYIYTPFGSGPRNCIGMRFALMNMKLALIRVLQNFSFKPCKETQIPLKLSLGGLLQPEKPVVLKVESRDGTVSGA
In short: (§2)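 Substances were tested against enzyme with a pro-luciferin substrate; minus-enzyme wells served as background. After NADPH-initiated oxidation (30-45 min, RT), light was generated with P450-Glo reagent.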

[19] = molecular target: Cytochrome P450 2C9 (Homo sapiens) (UniProt P11712); test: qHTS for inhibitors of CYP2C9 against the NCATS DSHEA and TCM libraries (AID 1919973); also: potency is read from the fitted curve at half-maximal effect
Chain of Cytochrome P450 2C9 (Homo sapiens) (P11712 whole entry, looked up): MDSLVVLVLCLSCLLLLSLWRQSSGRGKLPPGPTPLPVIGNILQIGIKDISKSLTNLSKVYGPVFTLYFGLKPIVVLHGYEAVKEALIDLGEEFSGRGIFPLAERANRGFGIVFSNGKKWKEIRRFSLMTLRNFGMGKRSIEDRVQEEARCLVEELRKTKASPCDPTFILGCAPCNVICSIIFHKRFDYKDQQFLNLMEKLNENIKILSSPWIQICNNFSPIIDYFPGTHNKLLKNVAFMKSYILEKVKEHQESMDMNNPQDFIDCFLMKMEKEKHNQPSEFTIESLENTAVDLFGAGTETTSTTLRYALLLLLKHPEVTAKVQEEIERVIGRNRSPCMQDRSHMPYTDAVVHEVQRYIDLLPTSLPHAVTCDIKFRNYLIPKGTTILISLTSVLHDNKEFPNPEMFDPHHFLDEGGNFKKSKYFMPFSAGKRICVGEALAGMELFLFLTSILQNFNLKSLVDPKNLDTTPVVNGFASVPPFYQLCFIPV
In short: as §2

[20] = molecular target: Cytochrome P450 2C19 (Homo sapiens) (UniProt P33261); test: qHTS for inhibitors of CYP2C19 against the NCATS DSHEA and TCM libraries (AID 1919974)
Chain of Cytochrome P450 2C19 (Homo sapiens) (P33261 whole entry, looked up): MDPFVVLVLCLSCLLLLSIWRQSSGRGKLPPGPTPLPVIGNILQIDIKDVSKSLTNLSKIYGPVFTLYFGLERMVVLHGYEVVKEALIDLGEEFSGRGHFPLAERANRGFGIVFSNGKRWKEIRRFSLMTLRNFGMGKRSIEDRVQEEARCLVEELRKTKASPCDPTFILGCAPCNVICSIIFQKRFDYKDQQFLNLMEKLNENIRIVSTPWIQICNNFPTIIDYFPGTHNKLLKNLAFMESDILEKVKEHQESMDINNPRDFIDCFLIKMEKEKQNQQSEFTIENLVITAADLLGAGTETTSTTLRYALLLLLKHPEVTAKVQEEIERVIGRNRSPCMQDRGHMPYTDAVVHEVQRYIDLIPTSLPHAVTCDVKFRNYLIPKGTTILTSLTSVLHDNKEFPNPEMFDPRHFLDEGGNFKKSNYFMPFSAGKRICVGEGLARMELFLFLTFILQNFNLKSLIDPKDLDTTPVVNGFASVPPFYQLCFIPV
In short: as §2

[21] = KB-8-5-11 P-gp reporter qHTS against the NCATS DSHEA and TCM libraries (AID 1919977); also: potency is read from the fitted curve at half-maximal effect; as to activity change, negative = inhibition: 0% is about no effect
In short: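 P-gp-overexpressing KB-8-5-11 cells (500/well) were plated in colchicine-free DMEM with 10% FBS, attached ~4 h, then exposed to substance titrations for ~72 h at 37C. Viability was read by CellTiter-Glo luminescence.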

[22] = qHTS Counterscreen for compound interference against the NCATS DSHEA and TCM libraries (AID 1919978); settings: firefly luciferase detection reagent interference, luminescence; also: % of control where 0% means no effect
In short: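 D-luciferin (1 uM final) or 100 mM potassium phosphate buffer alone was preincubated 15 min at RT with compounds (19.5 nM to 39.8 uM final). Luciferin detection reagent was then added and luminescence read after 30 min at RT.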

[23] = Dual reporter qHTS for agonist of Pregnane X Receptor (hPXR) against the NCATS DSHEA and TCM libraries: Fluorescence readout (AID 1920058); also: 0% is about no effect
In short: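 Fluorescence read-out for cell viability: CellTiter-Fluor, 1 h at 37 °C, Ex/Em 405/540 nm. This followed ~24 h treatment of hPXR-Luc HepG2 cells with substances in agonist mode.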

[24] = molecular target: Nuclear receptor subfamily 1 group I member 2 (Homo sapiens) (UniProt O75469); test: Dual reporter qHTS for antagonist of Pregnane X Receptor (hPXR) against the NCATS DSHEA and TCM libraries: Luminescence Readout (AID 1920060);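 also: HepG2 cells carrying hPXR luciferase reporter stimulated with rifampicin at 2 µM; 0% is about no effect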
Chain of Nuclear receptor subfamily 1 group I member 2 (Homo sapiens) (O75469 whole entry, looked up): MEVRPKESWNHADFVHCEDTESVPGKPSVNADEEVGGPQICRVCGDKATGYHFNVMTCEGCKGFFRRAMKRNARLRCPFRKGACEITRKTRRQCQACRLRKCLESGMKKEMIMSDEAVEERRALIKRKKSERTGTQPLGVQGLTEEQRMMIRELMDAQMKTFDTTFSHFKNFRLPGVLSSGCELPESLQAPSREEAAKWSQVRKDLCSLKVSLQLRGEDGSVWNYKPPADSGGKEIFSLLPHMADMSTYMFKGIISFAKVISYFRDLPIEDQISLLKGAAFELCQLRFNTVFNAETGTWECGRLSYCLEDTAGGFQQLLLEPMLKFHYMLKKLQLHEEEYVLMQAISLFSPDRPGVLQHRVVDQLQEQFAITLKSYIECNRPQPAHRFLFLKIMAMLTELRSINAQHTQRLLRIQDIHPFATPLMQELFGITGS
In short: (§3)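 Antagonist mode: rifampicin 2 uM final co-added with compounds to hPXR-LucHepG2 cells for 24 h at 37C. Viability by CellTiter-Fluor, Ex/Em 405/540 nm, 1 h; reporter by ONE-Glo luminescence.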

[25] = Dual reporter qHTS for antagonist of Pregnane X Receptor (hPXR) against the NCATS DSHEA and TCM libraries: Fluorescence Readout (AID 1920061); also: 0% is about no effect
In short: as §3

[26] = molecular target: Bile acid receptor (Homo sapiens) (UniProt Q96RI1); test: qHTS assay for small molecule agonists of farnesoid X receptor signaling (AID 588527; calls by dose curve;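 also: 0% = vehicle basal and 100% = reference agonist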); settings: HEK293T FXR-UAS-bla, beta-lactamase ratio, 16 h; stronger effect = higher value
Chain of Bile acid receptor (Homo sapiens) (Q96RI1 whole entry, looked up): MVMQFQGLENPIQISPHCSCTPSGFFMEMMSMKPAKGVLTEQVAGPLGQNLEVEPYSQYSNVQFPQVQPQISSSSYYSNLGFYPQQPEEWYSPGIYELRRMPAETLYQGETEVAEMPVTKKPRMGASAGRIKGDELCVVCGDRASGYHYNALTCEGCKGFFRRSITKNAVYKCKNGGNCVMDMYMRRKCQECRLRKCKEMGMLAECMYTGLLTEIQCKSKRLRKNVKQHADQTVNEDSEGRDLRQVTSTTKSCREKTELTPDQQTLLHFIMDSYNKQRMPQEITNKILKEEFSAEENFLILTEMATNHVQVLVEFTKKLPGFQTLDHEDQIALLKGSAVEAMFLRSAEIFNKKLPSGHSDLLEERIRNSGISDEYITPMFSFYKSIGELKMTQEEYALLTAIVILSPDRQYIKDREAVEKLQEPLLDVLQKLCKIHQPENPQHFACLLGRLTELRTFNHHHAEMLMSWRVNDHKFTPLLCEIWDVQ
In short: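 FXR-UAS-bla HEK293T, 10% dialyzed FBS; cpds up to 92 uM titration, 16 h 37 C; CCF4 dye 2 h RT; fluorescence. Normalized to chenodeoxycholic acid 100 uM (100%) and DMSO (0%); Hill fit gives EC50, efficacy.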

[27] = molecular target: Nuclear receptor subfamily 1 group I member 3 (Homo sapiens) (UniProt Q14994); test: Primary qHTS for antagonist of constitutive androstane receptor (CAR) against the NCATS DSHEA and TCM libraries (AID 1794836)
Chain of Nuclear receptor subfamily 1 group I member 3 (Homo sapiens) (Q14994 whole entry, looked up): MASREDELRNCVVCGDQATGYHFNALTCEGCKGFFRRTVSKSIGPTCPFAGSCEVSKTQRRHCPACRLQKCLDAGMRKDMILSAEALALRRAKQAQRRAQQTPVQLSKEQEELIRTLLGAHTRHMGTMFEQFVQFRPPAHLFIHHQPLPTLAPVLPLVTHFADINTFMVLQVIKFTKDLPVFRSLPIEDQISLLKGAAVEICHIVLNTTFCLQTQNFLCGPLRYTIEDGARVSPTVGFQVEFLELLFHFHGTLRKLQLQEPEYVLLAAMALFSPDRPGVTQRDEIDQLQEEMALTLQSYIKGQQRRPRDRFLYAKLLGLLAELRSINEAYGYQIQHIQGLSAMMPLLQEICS
In short: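 HepG2 cells stably carrying hCAR and a CYP2B6 luciferase reporter (2,500 cells/well) attached for 5 h, then received compounds with 48 uM CITCO for 24 h at 37C. ONE-Glo luminescence read antagonism; CellTiter-Fluor (405/540 nm) gave viability.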

With `CNC1CCc2ccccc21` (stereo not drawn) the activity [1] was -8.85%, the activity change, negative = inhibition [2] was 9.32% [at 114 µM] and the activity [3] was -95.4%. The activity [4] was -50.7%.
In the case of `C[C@]12C=CC(=O)C=C1CCC1C2=CC[C@]2(C)[C@@H](C(=O)CN3CCN(c4cc(N5CCCC5)nc(N5CCCC5)n4)CC3)CC[C@@H]12` (stereo partly drawn), the outcome [5] is reported as “inactive”, the Potency [6] is reported as 1120 nM (active) and the Potency [7] is reported as 1260 nM (active). The Potency [8] was 794 nM (active), the Potency [9] was 1580 nM (active) and the Potency [10] was 10000 nM (active). The Potency [11] was 794 nM (active) and the Potency [12] was 1410 nM (active).
With `Nc1ncnc2c1ccn2[C@@H]1O[C@H](CO)[C@@H](O)[C@H]1O` the Potency [13] was 1120 nM (active).
For `C=C[C@H]1CN2CCc3c([nH]c4ccccc34)[C@H]2C[C@@H]1/C(=C\OC)C(=O)OC`, the outcome [14] was “inactive”, the outcome [15] was “inactive” and the outcome [16] was “inactive”. The outcome [17] was “inactive”, the Potency [18] was 14100 nM (active) and the Potency [19] was 3160 nM (active). For the same compound, the Potency [20] was 7080 nM (active), the Potency [21] was 22400 nM (active) and the max response [22] was -1.5% (inactive). The outcome [23] was “inactive”, the outcome [24] was “inactive” and the outcome [25] was “inactive”.
In the case of `CC1=C2[C@H](/C=C(\C)C(=O)O)CC[C@@H](C)[C@H]2CC1`, the activation [26] is reported as -3.32% (inactive), the Potency [27] is reported as “inactive” and the Potency [21] is reported as “inactive”.
